Pf Dd2 inh – inhibitors of Plasmodium falciparum Dd2 growth | P. falciparum Dd2 growth, SYBR Green, 72 h | 4.3% of 120,000 active | Potency, µM (doses to about 28.9 µM), for inactives: top-dose activity, negative = inhibition, usual class: inhibitors | AID 1347417; active = well fitted inhibition curve with a large enough effect;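 also: plate controls were DMSO vehicle for no effect and reference drug for full effect; nearly all actives have a fitted effect of over 65% in size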
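Readout: SYBR Green fluorescence, 485 nm excitation, 535 nm emission, after ~16 h lysis at 37C. Before that, Dd2-infected red cells (2.5% hematocrit) grew 72 h with compound, 29 uM top final concentration.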
* hit, by the source's call; i = inactive; [ ] = dose if it differs, or a comment. Shown is part of a subset that was picked to be rich in hits. Potency is read from the fitted curve at half-maximal effect.

SMILES	Pf Dd2 inh
Cc1c(NC(=O)c2ccco2)cccc1C(=O)N1CCC2(CCNCC2)CC1	9.1%
COc1ccc(C2C=C(c3ccccc3)Nc3nc(NS(=O)(=O)c4ccc(C)cc4)nn32)cc1 (centres undefined)	19.8%
COc1ccc(-c2noc(C(=O)O)c2[C@@H](C)NC(=O)C2CCCC2)cc1	-11.3%[44.1 µM]
Cc1ccc(C(=O)N2CCC(OC3CCN(Cc4ccccc4)CC3)CC2)cc1	8.91µM*
Cc1cnc(C(=O)N2CCCC(CCc3cccc(F)c3)C2)cn1 (centres undefined)	2.0%
CCCn1c(COc2cccc(C)c2)nc2ccccc21	-25.9%
O=C([C@@H]1C[C@H](Oc2cccnc2)CN1C(=O)c1ccc2ccccc2n1)N1CCOCC1	i
CC(C)C(=O)N1CCC2(CC1)CC(N(Cc1ccccc1)C1CC1)CCO2 (centres undefined)	-23.5%
Cc1ccc(-n2ncc(C(=O)NCCCN3CCN(C)CC3)c2C2CCN(C(=O)OC(C)(C)C)CC2)cc1	i
COc1ccc(C(=O)N2CCCCCCNC(=O)[C@@H]3C[C@@H](c4nc(C(C)C)no4)C[C@@H]32)cc1F	-1.2%
Cc1cc(-c2cnc3[nH]cc(CC(=O)NCc4cccnc4)c3c2)ccn1	i
CN(Cc1ccc2nsnc2c1)C(=O)c1cccc(-n2cnnc2)c1	-3.0%
COc1ccc(CN2CCc3nc(C4CC4)nc(-c4ccc(O)cc4)c3C2)cc1	i
O=C(CC1COCCN1C(=O)c1cc(F)ccc1F)NCc1cccnc1 (centres undefined)	8.8%
Cc1cnc(CC2CCN(C(=O)C3CC3)C2)n1C(C)C (centres undefined)	8.0%
CCOC(=O)C1=C(C)N=C2SC=C(CC(=O)NCc3ccco3)N2C1c1ccccc1Cl (centres undefined)	-11.1%
CN1CCN(c2ncnc3sc4c(c23)CCN(Cc2ccco2)C4)CC1	11.2µM*
CCCN1CCN(CCCNC(=O)c2ccc3c(c2)sc2nc(-c4ccc(OCC)cc4)cn23)CC1	1.26µM*
O=C(C1CC1)N1Cc2ccccc2NC(=O)C12CCNCC2	20.0%
Cc1ccc(Cn2cc(S(=O)(=O)c3cccc(Cl)c3)c(=O)c3cc(F)c(N4CCOCC4)cc32)cc1	20.8%
COC(=O)c1c(NC(C)=O)c2cc(NC(C)CC(C)(C)O)cnc2n1CCC(C)C (centres undefined)	-17.1%
CCCN1C(CC(C)C)=NS(=O)(=O)c2cc(NC(=O)c3cccs3)ccc21	0.112µM*
Cc1cccc(CNC(=O)c2c(C)noc2-c2ccc(C(C)(C)C)cc2)c1	-11.1%
COc1cc(NC(=O)O[C@@H]2CC[C@]3(C)C(CC[C@@H](O)[C@H]3CC(=O)N3CCCCC3)[C@]2(C)CO)cc(OC)c1OC (some centres undefined)	5.01µM*
Cc1noc([C@@H]2CN(C(=O)CN3CCCCCC3)C[C@H]2CO)n1	3.5%
SMILES	Pf Dd2 inh
CC(C)(C)OC(=O)N1CCC(c2c(C(=O)N3CCN(C(=O)c4ccco4)CC3)cnn2-c2ccccc2Cl)CC1	11.2µM*
Cc1ccn2c(=O)c(C(=O)NCc3ccccc3Cl)c(O)nc2c1	37.6%
CN(C)C(=O)C1CN(C(=O)Nc2cccc(Cl)c2)CC12CCOCC2 (centres undefined)	-8.4%
CCOC(=O)C1(Cc2ccccc2C)CCCN(Cc2cn(CC(N)=O)c3ccccc23)C1 (centres undefined)	14.1µM*
CCCn1c(C)c(CC(=O)N[C@@H](C)C(N)=O)c2c1CC(C)(C)CC2=O	-21.6%
O=C(c1cnccn1)N1C[C@@H]2OCC(=O)N(c3ccccc3)[C@@H]2C1	-3.6%[44.1 µM]
NC1CCN(Cc2ccc(C(=O)NCc3ccc(S(N)(=O)=O)cc3)c(=O)[nH]2)C1 (centres undefined)	-7.9%
CC(C)C(=O)N1CCC(N2CC(OCC3CC3)C23CCCCC3)CC1 (centres undefined)	3.16µM*
CC(C)C(=O)N1CCCC(c2nn(C)c(=O)n2C(C)C)C1 (centres undefined)	-4.1%
CNC(=O)C1(N2CCC[C@H]2C(=O)N(C)CCN(C)C)CCC1	-1.6%[44.1 µM]
Cn1cc(CN2CCN3C(=O)N(C4CCCCC4)C[C@H]3C2)cn1	i
Cc1sc2cc(C(=O)NCc3cccnc3)[nH]c2c1CN1CCCCC1	i
COc1ccc(CN2C(=O)COC[C@H]2C(=O)NCc2ccc(Cl)cc2)c(OC)c1	20.9%
O=C(Cc1c[nH]c2ncc(-c3ccc(Oc4ccccc4)cc3)cc12)NCc1cccnc1	8.91µM*
COc1ccc(C2Cn3nnc(C(=O)N4CCC(C(=O)NCCc5cccs5)CC4)c3CO2)cc1 (centres undefined)	-22.7%
C#CCN(CC=C)Cc1cnc(S(=O)(=O)CC)n1CCCc1ccccc1	i
O=C(NCc1ccc(F)cc1)c1ccc(CSc2nc3ccncc3n2Cc2ccc(F)cc2)cc1	11.2µM*
COc1ccc(C(=O)N2CCCC3(C2)C(=NC2CCCC2)NC(=O)N3c2cccc(OC)c2)cc1 (centres undefined)	8.3%
COCC(NC(=O)c1cc(S(N)(=O)=O)ccc1F)c1ccnn1C (centres undefined)	-3.9%
CCCNC(=O)CC(c1ccccc1OC)c1c[nH]c2c(CC)cccc12 (centres undefined)	i
Cc1ccc2nc(-c3ccc(C)o3)c(Nc3ccc4c(c3)OCCO4)n2c1	-20.8%
CCC1(C2CCN(C(=O)CCc3ccccc3)CC2)NC(=O)N(CCc2scnc2C)C1=O (centres undefined)	-15.9%
Cc1cccc(-c2noc([C@@H]3Cc4nc[nH]c4CN3C(=O)Nc3cccc(F)c3)n2)c1	12.6µM*
COCCNC(=O)c1cc(C2CC2)nc2onc(C3CCNC3)c12 (centres undefined)	3.4%
O=C(CC1CCN(S(=O)(=O)c2cccc(F)c2)C1)NCc1ccccc1 (centres undefined)	-5.7%
SMILES	Pf Dd2 inh
CCOC(=O)N1CCc2c(sc3c2C(=O)NC(c2cc(OC)c(O)c(OC)c2)N3)C1 (centres undefined)	-14.7%
COCC1CN(S(=O)(=O)c2cccc(C#N)c2)CC12CCNCC2 (centres undefined)	12.8%
Cc1ccc(Cl)cc1N1CCN(C(=O)c2cnn(-c3ccc(Cl)cc3)c2C2CCNCC2)CC1	10µM*
O=C(C[C@@H]1CCNC[C@@H]1Cc1cc(CN2CCCCC2)on1)N1CCCCC1	-24.7%[44.1 µM]
CN(C)S(=O)(=O)N1CCCC(c2nnc(CN3CCCCC3)n2C)C1 (centres undefined)	-18.8%
O=C(CC1N=C2c3ccccc3N=C(SCc3cccc(F)c3)N2C1=O)NCc1cccs1 (centres undefined)	i
CN(Cc1ccc(N2CCNC2=O)cc1)CC1CCCN(CCc2ccc(F)cc2)C1 (centres undefined)	12.6µM*
COc1ccc(/C=C/c2ccc3c(c2)C(=O)N2C[C@@H](NC(=O)CC(C)(C)CC(=O)O)C[C@H]2C(=O)N3)cc1	14.1µM*
COc1ccc(NC(=O)Cn2c(SCc3cc(C)ccc3C)nc3ccncc32)c(OC)c1OC	-16.8%
COc1ccc(-c2nc(C)nc3c2CCN(CC2CCCCC2)CC3)cc1	i
COc1ccccc1OCCNC(=O)CN1CC2CC(C1)[C@H]1CCCC(=O)N1C2 (some centres undefined)	i
CC(C)NC(=O)NC[C@H]1O[C@@H](CO)[C@@H](O)[C@H]1N(C)CCc1ccccn1	-1.3%
CCc1cccc(C)c1Nc1c(-c2ccccc2)nc2sccn12	-9.4%
Cn1cnc(S(=O)(=O)N2CCC3(CC2)CC(CC(=O)NC2CC2)CCO3)c1 (centres undefined)	-32.9%
O=C1CCN(S(=O)(=O)c2ccccc2)CCCN(C2CCOCC2)CCN1	-26.6%
Cc1cc(C)nc(N2CC3CCC(C2)N3CC(F)(F)F)c1	i
COc1ccc(-c2ccccc2NC(=O)C2CCCN(CC=C(C)C)C2)cc1 (centres undefined)	7.94µM*
COc1cc2c(cc1OC)C(CNC(=O)c1cccs1)N(C(=O)Nc1ccccc1F)CC2 (centres undefined)	i

Bioassay records deposited in PubChem BioAssay by National Center for Advancing Translational Sciences (NCATS).
